Experiment [1] can be described thus: circadian clock period modulators, cell-based, LOPAC library, luminescence reporter (AID 2774).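 Note: values are relative to mean of DMSO wells on each plate.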 The settings on record: circadian reporter cells, at 7 µM, actives lie on both sides.
The subject of experiment [2] is Hepatitis C virus NS3 helicase. Nature of the experiment: HCV NS3 helicase inhibitors, primary screen, biochemical, fluorescence polarization, LOPAC1280 library (AID 687035; in the data active = inhibition above about 37%). The settings on record: Purified HCV NS3 helicase, Cy5-dT15 ssDNA binding fluorescence polarization; stronger effect = higher value; concentration not given here. (Fluorescence polarisation rises when a labelled molecule tumbles more slowly, as on binding a larger partner.)

Experiment [3] in a line: Cy5 fluorescence quenching or enhancement artefacts, artefact control for HCV NS3 helicase inhibitor project, biochemical, LOPAC1280 (AID 687037). The settings on record: Cy5-DNA-NS3h complex fluorescence interference counterscreen.
The subject of experiment [4] is Aerobactin synthetase IucA (Klebsiella pneumoniae). Briefly: IucA aerobactin synthetase inhibitors, biochemical, Tocris library, absorbance (AID 1345561).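 Note: 100% = enzyme without compound and 0% = no enzyme.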 The settings on record: purified IucA enzyme assay, absorbance (OD) read-out; stronger effect = lower value;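 tested at 8 µM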.
Experiment [5] relates to Aerobactin synthetase IucA (Klebsiella pneumoniae, hypervirulent). Briefly: IucA enzyme inhibition, biochemical, LOPAC library, absorbance readout (AID 1346212).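 Note: 100% = no compound wells and 0% = no enzyme wells.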 The settings on record: IucA enzyme assay, absorbance (OD) readout; stronger effect = lower value;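 tested at 8 µM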.
Experiment [6] in a line: sensitizers of A549 cells to miR-34 induction, primary screen, imaging, A549 dox-inducible miR-34, nuclei and caspase counts (AID 1347080;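 active = compounds whose cell count with miR-34 switched on is under 0.7 times the count with it off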). The note with it: A549 miR-34 inducible, Hoechst nuclei count, 48 h.
Experiment [7] is described as follows: phospholipid biosynthesis inhibitors in animal cells, primary screen, cell-based, LOPAC library, screen 4 (AID 1347384). The settings on record: phospholipid biosynthesis inhibition screen, at 10 µM.
Experiment [8] can be described thus: survival rescue of mitochondrial mutant cells in low glucose, primary screen, MELAS cybrids, Rieske KO mouse fibroblasts, CellTiter-Glo (AID 1508586;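 active = mean z-score across replicates of 1.96 or higher in either the MELAS or the Rieske mutant cell line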;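 note: z relative to plate mean and SD of compound and empty wells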).
Experiment [9] in a line: viability rescue of complex I mutant cybrids, primary screen, cell-based, galactose medium, ATP luminescence (AID 1645843;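 active = z-score of at least 1.8 in each of two replicates, scored against plate mean and spread of sample wells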;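 note: positive z means more ATP and so rescue of galactose-driven cybrid death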). The note with it: complex I mutant cybrid cells, 72 h, stronger effect = higher value.
Experiment [10] has as its target ATP-dependent translocase ABCB1 (Homo sapiens) (UniProt P08183). Briefly: MDR1 (ABCB1) efflux transporter inhibition, cell-based (AID 377; in the data active = fluorescence slope change above about 50%). The note with it: MDR1-expressing cells, fluorescent substrate accumulation slope; stronger effect = higher value; concentration not given here.
Experiment [11] in a line: hESC survival regulators, cell-based (AID 493140).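 Note: cells exposed to compounds for four days before counting.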 The settings on record: human embryonic stem cell survival screen; stronger effect = higher value.
The nature of experiment [12]: liver-stage malaria parasite growth inhibition, primary screen, cell-based, HepG2, luciferase luminescence, HepG2 viability (AID 624349; in the data active = parasite load remaining mostly below about 12%, no sharp cut-off; inactive = mostly above about 10%;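 note: 100% = mean of DMSO negative control wells on the same plate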). The settings on record: P. berghei liver stage in HepG2, luciferase luminescence, concentration not given here; parasite load remaining: stronger effect = lower value; viability: measured here: HepG2 viability without parasites.
Experiment [13] is described as follows: differential killing of epithelial or mesenchymal cells, primary screen, imaging, PC-3E GFP, TEM4-18 mCherry, co-culture (AID 1345086;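 active = compounds killing one labelled cell type while sparing the other, by normalised counts and ratio limits, not self-fluorescent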;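 for all read-outs here: cells exposed to compound for 72 h before imaging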;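 for red/green cell ratio (normalised): normalised mesenchymal count divided by normalised epithelial count so high means epithelial killing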). The settings on record: imaging cell counts, at 1 µM; for red/green cell ratio (normalised): actives lie on both sides.
Experiment [14] can be described thus: growth inhibition of DIPG glioma cells, dose response, cell-based, SU-DIPG-XIII, MIPE4.0, CellTiter-Glo, qHTS (AID 1347061; cut-off not given, nearly all actives have AC50 up to about 37 µM;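 note: cells exposed to compound for 48 hours before readout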). The note with it: SU-DIPG-XIII viability, CellTiter-Glo ATP luminescence. (In general: ATP-based viability assays read luminescence as a measure of living cells.)
Experiment [15] can be described thus: growth inhibition of DIPG glioma cells, dose response, cell-based, JHH-DIPG-1, MIPE4.0, CellTiter-Glo, qHTS (AID 1347062; cut-off not given, nearly all actives have AC50 up to about 27 µM). The note with it: JHH-DIPG-1 viability, CellTiter-Glo ATP luminescence.
Experiment [16] in a line: growth inhibition of DIPG glioma cells, dose response, cell-based, SU-DIPG-XIII, MIPE5.0, CellTiter-Glo, qHTS (AID 1347064; cut-off not given, nearly all actives have AC50 up to about 23 µM). The settings on record: SU-DIPG-XIII viability, CellTiter-Glo ATP luminescence.
Experiment [17] is described as follows: viability loss in pontine glioma line – cell-based, SU-DIPG-XXV, MIPE5.0, CellTiter-Glo, qHTS, dose response (AID 1347065; cut-off not given, nearly all actives have AC50 up to about 26 µM;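 note: cells exposed to compound for 48 hours before ATP readout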). The note with it: CellTiter-Glo ATP luminescence.
Experiment [18] is described as follows: JHH-DIPG-1 glioma cell viability, MIPE5.0 library, CellTiter-Glo luminescence, qHTS (AID 1347067; cut-off not given, nearly all actives have AC50 up to about 26 µM;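 note: cells exposed to compound for 48 hours before readout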). The settings on record: JHH-DIPG-1 glioma viability, CellTiter-Glo ATP luminescence.
Experiment [19] can be described thus: SU-DIPG-XXV glioma cell viability, MIPE5.0 library, qHTS (AID 1347068; cut-off not given, nearly all actives have IC50 up to about 30 µM).
Experiment [20] can be described thus: inhibitors of Cryptococcus chitosan production, flow cytometry, Cibacron Brilliant Red staining (AID 1347148).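 Note: compound exposure lasted three days at 37 degrees C.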 The settings on record: Cryptococcus neoformans chitosan, stronger effect = lower value; at 10 µM unless noted. (In general: Flow cytometry measures light scatter and fluorescence of single cells or particles in a stream.)
Experiment [21] has as its target Mitogen-activated protein kinase 7 (Homo sapiens) (UniProt Q13164). Nature of the experiment: ERK5 transactivation activators in reporter cells, primary screen, cell-based, HTS (AID 1508626;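 active = luciferase signal above three times the same-plate solvent-only control wells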;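 note: luciferase driven by Gal4-ERK5 fusion binding five Gal4 sites before minimal TATA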). The note with it: HeLa Gal4-ERK5 transactivation, 18 h, at 5 µM, stronger effect = higher value.
[22] abbreviates: stronger effect = lower value, cell number ratio, induced over uninduced.
Where [23] appears, read: measured here: relative caspase fold change +Dox/-Dox.
The mark [24] stands for this setting: measured here: total cells with miR-34 induction, stronger effect = lower value.
[25] abbreviates: measured here: total cells without miR-34 induction.
Setting [26] is: measured here: epithelial PC-3E GFP cell survival.
[27] abbreviates: measured here: mesenchymal TEM4-18 mCherry cell survival.

Each structure is given as a SMILES string. “And” between values parts separate entries of the source, which are not always exact repeats. Equal entries are not always repeated. Inconclusive results are not listed. The source made the active and inactive calls. Unless noted, the rule behind the calls is not given here.

Sequence of ATP-dependent translocase ABCB1 (Homo sapiens) (P08183 whole entry, looked up): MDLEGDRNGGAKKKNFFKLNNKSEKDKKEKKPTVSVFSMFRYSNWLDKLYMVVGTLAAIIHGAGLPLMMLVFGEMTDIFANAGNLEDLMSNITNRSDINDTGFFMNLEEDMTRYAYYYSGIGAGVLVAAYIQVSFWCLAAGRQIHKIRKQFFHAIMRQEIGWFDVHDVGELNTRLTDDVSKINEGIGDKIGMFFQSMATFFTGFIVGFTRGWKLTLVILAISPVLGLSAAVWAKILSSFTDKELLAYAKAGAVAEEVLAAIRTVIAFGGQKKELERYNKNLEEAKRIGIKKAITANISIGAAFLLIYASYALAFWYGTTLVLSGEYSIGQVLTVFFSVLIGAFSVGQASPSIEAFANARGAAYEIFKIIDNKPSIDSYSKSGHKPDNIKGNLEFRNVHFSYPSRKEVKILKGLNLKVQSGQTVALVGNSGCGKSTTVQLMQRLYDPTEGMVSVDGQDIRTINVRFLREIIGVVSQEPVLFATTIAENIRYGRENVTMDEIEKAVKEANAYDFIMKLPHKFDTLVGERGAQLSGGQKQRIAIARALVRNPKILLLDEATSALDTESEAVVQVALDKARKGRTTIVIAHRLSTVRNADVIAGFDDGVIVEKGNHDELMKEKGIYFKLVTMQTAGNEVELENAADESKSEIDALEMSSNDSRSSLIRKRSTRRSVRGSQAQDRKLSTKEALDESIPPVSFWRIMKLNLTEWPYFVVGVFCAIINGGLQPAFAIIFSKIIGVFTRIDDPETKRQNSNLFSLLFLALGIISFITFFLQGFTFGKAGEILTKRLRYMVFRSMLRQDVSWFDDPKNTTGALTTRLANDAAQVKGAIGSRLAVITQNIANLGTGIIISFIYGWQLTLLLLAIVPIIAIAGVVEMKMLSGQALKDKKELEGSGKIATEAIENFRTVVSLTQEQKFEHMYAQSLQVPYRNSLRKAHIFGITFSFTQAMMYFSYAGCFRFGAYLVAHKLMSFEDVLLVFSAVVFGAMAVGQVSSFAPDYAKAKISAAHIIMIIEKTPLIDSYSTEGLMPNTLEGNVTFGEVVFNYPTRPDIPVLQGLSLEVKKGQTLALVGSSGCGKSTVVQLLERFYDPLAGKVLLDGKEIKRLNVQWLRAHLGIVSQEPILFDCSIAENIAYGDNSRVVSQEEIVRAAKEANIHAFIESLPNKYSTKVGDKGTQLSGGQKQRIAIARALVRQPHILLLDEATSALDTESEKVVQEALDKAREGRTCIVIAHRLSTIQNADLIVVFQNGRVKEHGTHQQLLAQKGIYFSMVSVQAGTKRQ
Sequence of Mitogen-activated protein kinase 7 (Homo sapiens) (Q13164 whole entry, looked up, the tested form may be a part): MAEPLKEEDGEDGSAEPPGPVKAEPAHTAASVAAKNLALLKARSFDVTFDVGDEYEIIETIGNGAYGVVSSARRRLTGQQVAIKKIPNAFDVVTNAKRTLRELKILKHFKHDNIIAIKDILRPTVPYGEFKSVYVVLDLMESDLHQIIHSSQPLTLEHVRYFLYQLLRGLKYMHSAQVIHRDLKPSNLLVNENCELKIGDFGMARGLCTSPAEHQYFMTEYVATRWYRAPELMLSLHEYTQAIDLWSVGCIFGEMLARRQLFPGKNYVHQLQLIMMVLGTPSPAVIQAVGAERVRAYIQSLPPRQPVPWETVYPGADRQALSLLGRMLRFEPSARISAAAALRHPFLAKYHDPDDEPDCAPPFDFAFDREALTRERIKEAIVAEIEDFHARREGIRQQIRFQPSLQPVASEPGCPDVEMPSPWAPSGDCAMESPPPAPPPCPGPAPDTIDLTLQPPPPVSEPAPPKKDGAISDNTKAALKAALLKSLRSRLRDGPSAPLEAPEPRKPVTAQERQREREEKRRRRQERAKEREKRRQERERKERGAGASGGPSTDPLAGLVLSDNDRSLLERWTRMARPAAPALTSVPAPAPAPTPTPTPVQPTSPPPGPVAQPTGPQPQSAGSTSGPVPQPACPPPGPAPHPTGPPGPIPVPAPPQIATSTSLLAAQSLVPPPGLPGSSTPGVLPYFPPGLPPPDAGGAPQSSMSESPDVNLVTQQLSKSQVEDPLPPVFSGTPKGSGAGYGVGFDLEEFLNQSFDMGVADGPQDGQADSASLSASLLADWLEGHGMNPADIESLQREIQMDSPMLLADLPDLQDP

The term inhibition denotes the change of the read-out against control, counted positive when it falls. By remaining activity is commonly meant the signal under treatment as a percentage of the control signal. For `CN1CCC(c2c[nH]c3ccc(O)cc23)CC1`, the period change in experiment [1] is -0.16 h (inactive). The inhibition in experiment [2] is -2% (inactive). In addition, the fluorescence ratio (interference) in [3] was 1 (inactive). Also, the remaining activity in [4] is 116% (inactive); in experiment [5], 119% (inactive). Moreover, the fold change is 1.01 (inactive) in [6] (stronger effect = lower value); 0.949 (inactive) and 0.908 (inactive) in experiment [6] (setting [22]); 1.73 and 0.894 and 0.857 in experiment [6] (setting [23]). Moreover, the cell count was 10800 and 7640 and 9030 in [6] (setting [24]); 10700 and 8050 and 9950 in experiment [6] (setting [25]). Also, in [7], the result was inactive. Moreover, the z-score in experiment [8] (MELAS cybrid survival, CellTiter-Glo 48 h, stronger effect = higher value) was -0.212 (inactive); in experiment [8] (Rieske KO mouse fibroblast survival, CellTiter-Glo 72 h) it was -0.062; in experiment [9], 0.06 (inactive) and -0.325 (inactive).

The viability is a read-out of living cells in per cent, often relative to untreated cells. In the case of `COc1cc2c(c(OC)c1OC)-c1ccc(O)c(=O)cc1C(N)CC2` (stereo not given), the fluorescence slope change in experiment [10] was 63.7% (active). Further, the survival in experiment [11] is 6 (inactive). Also, the parasite load remaining in experiment [12] is 59.8% (inactive). For the same compound, in experiment [12], the viability is 94.7%. Also, the red/green cell ratio (normalised) in experiment [13] is 0.78 (inactive). Also, the normalised cell number in experiment [13] (setting [26]) amounted to 1.21; in experiment [13] (setting [27]), 0.95.

For `C#C[C@@H]1CC2C3CCC4=C[C@@H](OC(C)=O)CCC4C3CC[C@]2(C)[C@H]1OC(C)=O` (stereo not given in full), the parasite load remaining in experiment [12] is 19.4% (inactive). Moreover, the viability in experiment [12] came out at 101%. For the same compound, the red/green cell ratio (normalised) in [13] was 0.9 (inactive). For the same compound, the normalised cell number in [13] (setting [26]) is 1.25; in experiment [13] (setting [27]) it was 1.12. Moreover, the fold change was 0.854 (inactive) in experiment [6] (stronger effect = lower value) and 3.71 in experiment [6] (setting [23]). In addition, the cell count is 11300 in experiment [6] (setting [24]) and 13200 in experiment [6] (setting [25]).

Regarding `CCCCCCCCCCNCCC` (tested in a mixture with another compound), in experiment [12], the parasite load remaining was 23% (inactive). Moreover, the viability in experiment [12] was determined as 92.6%. The red/green cell ratio (normalised) in experiment [13] (counts scaled to control wells, 1 = unselective) is 0.92 (inactive). For the same compound, the normalised cell number was 1.01 in experiment [13] (setting [26]) and 0.93 in [13] (setting [27]). In addition, the fold change in experiment [6] (setting [22]) is 0.945 (inactive); in experiment [6] (setting [23]) it was 1.32. Further, the cell count in experiment [6] (setting [24]) stood at 11300; in experiment [6] (setting [25]) it was 11900.

For `C/C(O)=C(\C#N)C(=O)Nc1cc(Br)ccc1Br`, the period change in [1] was 0.265 h (inactive). In addition, the survival in experiment [11] was 124 (inactive). The inhibition in experiment [2] is 1% (inactive). The fluorescence ratio (interference) in experiment [3] is 1 (inactive). Further, the values for the remaining activity in experiment [4] and in experiment [5] were 116% (inactive) and 112% (inactive), respectively. In addition, the compound was called inactive in experiment [14], in experiment [15], in [16], in [17], in [18] and in experiment [19]. Besides, the fold change in experiment [6] (stronger effect = lower value) is 1.11 (inactive) and 0.867 (inactive); in experiment [6] (setting [23]), 0.986 and 2.29. The cell count is 5190 and 8220 in [6] (setting [24]); 4660 and 9480 in experiment [6] (setting [25]). Also, the fold fluorescence in [20] is 3.51 [at 138.9 µM] (inactive). Further, in experiment [9], the z-score is 2.97 (active).

`CC(C)(C)c1o[nH]c(=O)c1CC(N)C(=O)O` (stereo not given): the period change in experiment [1] was -0.635 h (inactive). The inhibition in [2] is -1% (inactive). For the same compound, the fluorescence ratio (interference) in [3] was 1 (inactive). Besides, the remaining activity in experiment [4] was 108% (inactive); in experiment [5], 110% (inactive). For the same compound, the fold change was 1 (inactive) and 0.891 (inactive) in [6] (stronger effect = lower value); 1.8 and 0.776 in [6] (setting [23]). Also, the cell count is 10700 and 8780 in experiment [6] (setting [24]); 10700 and 9850 in experiment [6] (setting [25]). In addition, the call in experiment [7] was inactive. Besides, the z-score in experiment [9] is -0.285 (inactive) and -0.155 (inactive).

As to `c1cncc(C2=NCCC2)c1`, the fluorescence slope change in [10] is 24.1% (inactive). Besides, the survival in [11] is 4.17 (inactive). Also, the parasite load remaining in experiment [12] was 113% (inactive). Moreover, in experiment [12], the viability is 106%. The red/green cell ratio (normalised) in experiment [13] is 0.94 (inactive). Further, the results for the normalised cell number in experiment [13] (setting [26]) and in [13] (setting [27]) were 1 and 0.94, respectively. Further, the fold change in [6] (stronger effect = lower value) was 0.891 (inactive); in experiment [6] (setting [23]) it was 1.54. For the same compound, the cell count in experiment [6] (setting [24]) amounted to 7680; in experiment [6] (setting [25]), 8620. The luciferase signal in experiment [21] is 48 AU (inactive).
